About 300 (9.4%) of roughly 3,200 compounds showed activity. Only a selection was taken, and actives are over-represented in it overall.
System: A673/TR/shEF
Assay: cell viability (LOESS-normalised, relative to median of negative controls) (log2 ratio); higher = more viable cells (less compound effect), active = hit call of the paper (over 3 MAD below the median)
Conditions: treatment time: 72 h
How it was run: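 Doxycycline, present or absent from 24 h before compounds, was used to induce EWS-FLI1 shRNA knockdown in A673/TR/shEF Ewing sarcoma cells at 1,500 per well in 384-well plates. Cells then received library compounds at two or more concentrations, or DMSO controls, for three days. Viability was measured by CellTiter-Glo luminescence on an Envision reader, and per-plate LOESS correction, division by the negative-control median and log2 transformation followed.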

[1] = 0.25 µM, library screen: screen1, EWS-FLI1 expression: high (no doxycycline)
[2] = 0.25 µM, library screen: screen1, EWS-FLI1 expression: low (doxycycline-induced shRNA knockdown)
[3] = 2.5 µM, library screen: screen1, EWS-FLI1 expression: high (no doxycycline)
[4] = 2.5 µM, library screen: screen1, EWS-FLI1 expression: low (doxycycline-induced shRNA knockdown)
[5] = 0.25 µM, library screen: screen2, EWS-FLI1 expression: high (no doxycycline)
[6] = 0.25 µM, library screen: screen2, EWS-FLI1 expression: low (doxycycline-induced shRNA knockdown)
[7] = 2.5 µM, library screen: screen2, EWS-FLI1 expression: high (no doxycycline)
[8] = 2.5 µM, library screen: screen2, EWS-FLI1 expression: low (doxycycline-induced shRNA knockdown)
[9] = 0.103 µM, library screen: screen3, EWS-FLI1 expression: high (no doxycycline)
[10] = 0.103 µM, library screen: screen3, EWS-FLI1 expression: low (doxycycline-induced shRNA knockdown)
[11] = 0.308 µM, library screen: screen3, EWS-FLI1 expression: high (no doxycycline)
[12] = 0.308 µM, library screen: screen3, EWS-FLI1 expression: low (doxycycline-induced shRNA knockdown)
[13] = 0.926 µM, library screen: screen3, EWS-FLI1 expression: high (no doxycycline)
[14] = 0.926 µM, library screen: screen3, EWS-FLI1 expression: low (doxycycline-induced shRNA knockdown)
[15] = 2.8 µM, library screen: screen3, EWS-FLI1 expression: high (no doxycycline)
[16] = 2.8 µM, library screen: screen3, EWS-FLI1 expression: low (doxycycline-induced shRNA knockdown)
[17] = 8.3 µM, library screen: screen3, EWS-FLI1 expression: high (no doxycycline)
[18] = 8.3 µM, library screen: screen3, EWS-FLI1 expression: low (doxycycline-induced shRNA knockdown)
[19] = 25 µM, library screen: screen3, EWS-FLI1 expression: high (no doxycycline)
[20] = 25 µM, library screen: screen3, EWS-FLI1 expression: low (doxycycline-induced shRNA knockdown)

Measured: cell viability (log2)

CC(=O)Oc1ccc2c(c1)CCC1C2CCC2(C)C(=O)CCC12 (configuration not stated)
inactive: [1] 0.0434 | [2] -0.0193 | [3] 0.146 | [4] 0.0428

N.N.N.N.N.O.[Ru+2]
inactive: [5] 0.216 | [6] 0.0909 | [7] 0.256 | [8] 0.0639

CCC/C=C/C=C/C1CC(O)C(O)C(=O)C1C=O (configuration not stated)
inactive: [1] -0.0508 | [2] 0.0579 | [3] 0.0447 | [4] 0.105

C=C1CC[C@@H]2[C@H](CC2(C)C)C(=O)CC[C@@H]1O
inactive: [1] 0.0475 | [2] 0.00133 | [3] 0.0814 | [4] 0.0623

C=C1C(C)(C)[C@@]2(Cl)C(Cl)[C@]1(Cl)C(Cl)(Cl)C2(Cl)Cl (some centres not stated)
inactive: [1] 0.0218 | [2] 0.106 | [3] 0.0433 | [4] 0.0358

COc1ccccc1CN1CCN(Cc2ccc(OC)c(OC)c2OC)CC1
inactive: [1] 0.0684 | [2] 0.104 | [3] 0.0567 | [4] 0.0723

CC[C@H]1OC(=O)[C@H](C)[C@@H](O[C@H]2C[C@@](C)(OC)[C@@H](O)[C@H](C)O2)[C@H](C)[C@@H](O[C@@H]2O[C@H](C)C[C@H](N(C)C)[C@H]2O)[C@](C)(O)C[C@@H](C)/C(=N/OCOCCOC)[C@H](C)[C@@H](O)[C@]1(C)O
inactive: [1] 0.13 | [2] 0.107 | [3] 0.122 | [4] 0.103

C/C=C/CC(C)C(O)C1C(=O)NC(CC)C(=O)N(C)CC(=O)N(C)C(CC(C)C)C(=O)NC(C(C)C)C(=O)N(C)C(CC(C)C)C(=O)NC(C)C(=O)NC(C)C(=O)N(C)C(CC(C)C)C(=O)N(C)C(CC(C)C)C(=O)N(C)C(C(C)C)C(=O)N1C (configuration not stated)
inactive: [1] 0.0736 | [2] 0.0415 | [5] 0.25 | [6] 0.127 | [3] 0.0328 | [4] 0.00672 | [7] 0.11 | [8] 0.104

CC(C)(O)[C@@H]1CC[C@](C)([C@H]2[C@@H](O)C[C@@]3(C)[C@@H]4C[C@H](O[C@@H]5O[C@H](CO)[C@@H](O)[C@H](O)[C@H]5O)[C@H]5C(C)(C)[C@@H](O[C@@H]6OC[C@@H](O)[C@H](O)[C@H]6O)CC[C@@]56C[C@@]46CC[C@]23C)O1
inactive: [9] 0.0688 | [10] 0.0886 | [11] 0.0588 | [12] 0.038 | [13] 0.056 | [14] 0.105 | [15] 0.044 | [16] -0.00938 | [17] 0.0806 | [18] 0.0911 | [19] 0.0188 | [20] 0.0301

CC(=O)O[C@H]1CC[C@@]2(C)[C@@H](CC[C@@H]3[C@@H]2CC[C@]2(C)[C@@H]4[C@H](C[C@@H]32)O[C@]2(CC[C@@H](C)CO2)[C@H]4C)C1
inactive: [1] 0.0876 | [2] 0.0708 | [3] 0.176 | [4] 0.151

CC1=C(Cl)C(O)=CC(=O)C12Oc1cc(O)c(Cl)c(C)c1C2=O (configuration not stated)
inactive: [1] 0.0863 | [2] 0.0945 | [3] 0.127 | [4] 0.13

CSCC[C@H](NC=O)C(=O)N[C@@H](Cc1ccccc1)C(=O)O
inactive: [1] 0.0894 | [2] 0.169 | [3] 0.0791 | [4] 0.113

C/C=C(/C)C(=O)O[C@@H]1c2c(ccc3ccc(=O)oc23)OC(C)(C)[C@@H]1OC(C)=O
inactive: [1] -0.0115 | [2] 0.00938 | [3] 0.181 | [4] 0.0803

C[C@@H]1O[C@@H](O[C@H]2[C@H](O[C@H]3CC[C@@]4(C)[C@@H](CC[C@]5(C)[C@@H]4CC=C4[C@@H]6CC(C)(C)CC[C@]6(C(=O)O)CC[C@]45C)[C@]3(C)CO)OC[C@H](O)[C@@H]2O)[C@H](O)[C@H](O)[C@H]1O
inactive: [1] 0.0421 | [2] 0.11 | [3] 0.089 | [4] 0.0617

CC(=O)N1CCN(c2nc(-c3ccccc3)c3cc(Br)ccc3n2)CC1
inactive: [1] 0.0769 | [2] 0.0692 | [3] 0.115 | [4] 0.105

COc1ccccc1/C=C/c1nc(O)c([N+](=O)[O-])c(=O)[nH]1
inactive: [1] 0.123 | [2] 0.138 | [3] 0.0902 | [4] 0.00102

CCOC(=O)c1c[nH]c2ccc(OC)cc2c1=O
inactive: [1] 0.15 | [2] 0.1 | [3] 0.112 | [4] 0.121

CC(C)[C@@H](C)/C=C/[C@@H](C)[C@H]1CC[C@H]2C3=CC=C4C[C@@H](O)CC[C@]4(C)[C@H]3CC[C@]12C
inactive: [1] 0.0837 | [2] 0.11 | [3] 0.0787 | [4] 0.0538

COc1cc(Nc2c(C#N)cnc3cc(OCCCN4CCN(C)CC4)c(OC)cc23)c(Cl)cc1Cl
inactive: [9] 0.00802 | [10] 0.123 | [11] 0.0466 | [12] 0.063 | [13] 0.0151 | [14] 0.16 | [15] -0.0156 | [16] 0.139 | [17] -0.148 | [18] -0.136
active: [19] -1.59 | [20] -0.647

COc1cc2c(Oc3ccc4[nH]c(C)cc4c3F)ncnc2cc1OCCCN1CCCC1
inactive: [9] 0.0825 | [10] 0.0561 | [11] 0.034 | [12] 0.013 | [13] 0.0586 | [14] 0.0142 | [15] 0.0459 | [16] 0.0297 | [17] -0.077 | [18] 0.092 | [19] 0.0238 | [20] 0.0041

COc1cc(C(=O)OCCCN2CCCN(CCCOC(=O)c3cc(OC)c(OC)c(OC)c3)CC2)cc(OC)c1OC
inactive: [5] 0.105 | [6] 0.0948 | [7] 0.199 | [8] 0.123

O=C(O)CSc1nnc(-c2ccc(Cl)cc2Cl)n1-c1ccccc1
inactive: [1] 0.109 | [2] 0.165 | [3] 0.15 | [4] 0.122

COc1c(C(=O)O)ccc2c1CCC(C)(C)O2
inactive: [1] 0.0873 | [2] 0.0519 | [3] 0.206 | [4] -0.0164

CCOc1ccc(C(=O)Nc2cccc(OC)c2)cc1Cl
inactive: [1] 0.0358 | [2] 0.0408 | [3] 0.151 | [4] 0.0428

CCOc1cc2ncc(C#N)c(Nc3ccc(F)c(Cl)c3)c2cc1NC(=O)/C=C/CN(C)C
inactive: [9] 0.06 | [10] 0.0264 | [11] 0.0695 | [12] 0.0377 | [13] 0.0744 | [14] -0.098 | [17] -0.14 | [18] -0.477
active: [15] -0.201 | [16] -0.422 | [19] -1.43 | [20] -0.678

CCOc1cc2ncc(C#N)c(Nc3ccc(OCc4ccccn4)c(Cl)c3)c2cc1NC(=O)/C=C/CN(C)C
active: [17] -0.204 | [18] -0.529
inactive: [9] 0.0468 | [10] 0.0085 | [11] -0.038 | [12] -0.0155 | [13] -0.0139 | [14] -0.00326 | [15] -0.0436 | [16] -0.282 | [19] -0.035 | [20] -0.415

CCOc1ccc(C(=O)Nc2ccc(NC(=O)CC)cc2)cc1Cl
inactive: [1] 0.102 | [2] 0.0179 | [3] 0.0812 | [4] -0.0835

COc1cccc(-n2c(C)c(C(C)=O)c(C(C)=O)c2C)c1
inactive: [1] -0.0313 | [2] 0.00668 | [3] 0.0772 | [4] -0.0891

COc1cc(C(=O)NC2CCCCC2)c([N+](=O)[O-])cc1OC
inactive: [1] 0.122 | [2] 0.0996 | [3] 0.157 | [4] 0.0416

CC(=O)O[C@]1(C(=O)CO)[C@H](C)C[C@H]2[C@@H]3CCC4=CC(=O)C=C[C@]4(C)[C@@]3(F)[C@@H](O)C[C@@]21C
inactive: [1] 0.0305 | [2] -0.118 | [3] 0.0736 | [4] -0.0945

COc1ccc(/C=C(/NC(=O)c2ccccc2)C(=O)N2CCCCCC2)cc1OC
inactive: [1] 0.12 | [2] 0.0586 | [3] 0.088 | [4] 0.085

CC(C(=O)O)[C@H]1CCC2C3CC=C4C[C@@H](O)CC[C@]4(C)C3CC[C@@]21C (some centres not stated)
inactive: [1] 0.0415 | [2] 0.0559 | [3] 0.0699 | [4] -0.0298

CC1(C)CC(=O)C2=C(C1)Nc1ccccc1N(C(=O)Cc1ccc(Cl)cc1)C2c1cccnc1 (configuration not stated)
inactive: [1] 0.0404 | [2] 0.0353 | [3] 0.127 | [4] 0.0963

CC1=C(C(=O)Nc2ccccc2Cl)C(c2ccc(F)cc2)NC(=O)N1 (configuration not stated)
inactive: [1] 0.153 | [2] 0.0871 | [3] 0.0947 | [4] -0.018

CC1(C)CC2C1CCC1(CBr)CCC3C(CC(=O)O)C(=O)OC32C1 (configuration not stated)
inactive: [1] 0.146 | [2] 0.038 | [3] 0.195 | [4] 0.152

CCN(CC)CCNC(=O)c1cc(S(C)(=O)=O)ccc1OC
inactive: [1] 0.0293 | [2] 0.172 | [5] 0.198 | [6] 0.0568 | [3] 0.105 | [4] 0.182 | [7] 0.192 | [8] 0.0888

CCN(CC)CCNC(=O)c1ccc(N)cc1
inactive: [1] 0.0893 | [2] 0.128 | [5] 0.138 | [6] 0.0499 | [3] 0.121 | [4] 0.267 | [7] 0.308 | [8] 0.0657

CCN(CC)CCNC(=O)c1c(C)[nH]c(/C=C2\C(=O)Nc3ccc(F)cc32)c1C
inactive: [9] 0.0562 | [10] 0.0683 | [11] 0.0856 | [12] 0.0784 | [13] -0.0103 | [14] 0.0749 | [15] -0.00223 | [16] 0.0762 | [17] -0.0922 | [18] 0.071
active: [19] -0.697 | [20] -0.541
